NPYLR7 ag = activates Aedes aegypti NPYLR7 receptor; HEK293T NPYLR7/Galpha15, GCaMP6s calcium fluorescence; activation, % at 10 µM; 270,000 compounds, 0.15% hits; in the data active = activation above about 40%;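 also: 0% = vehicle and 100% = reference agonist at the receptor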
mcGAS inh = inhibitors of mouse cGAS; recombinant cGAS, Kinase-Glo ATP depletion luminescence; AID 1259399; inhibition, % at 12.5 µM; 160,000 compounds, 0.15% hits;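 also: 0% = negative control wells and 100% = reference inhibitor with no enzyme activity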
hcGAS lum = inhibitors of human cGAS; 290,000 compounds, 0.081% hits; Q8N884; recombinant h-cGAS, ATP depletion, Kinase-Glo luminescence; inhibition, % at 12.5 µM;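 also: 0% = vehicle reaction and 100% = reaction without DNA for no activity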
Target sequence (Q8N884 whole entry, looked up): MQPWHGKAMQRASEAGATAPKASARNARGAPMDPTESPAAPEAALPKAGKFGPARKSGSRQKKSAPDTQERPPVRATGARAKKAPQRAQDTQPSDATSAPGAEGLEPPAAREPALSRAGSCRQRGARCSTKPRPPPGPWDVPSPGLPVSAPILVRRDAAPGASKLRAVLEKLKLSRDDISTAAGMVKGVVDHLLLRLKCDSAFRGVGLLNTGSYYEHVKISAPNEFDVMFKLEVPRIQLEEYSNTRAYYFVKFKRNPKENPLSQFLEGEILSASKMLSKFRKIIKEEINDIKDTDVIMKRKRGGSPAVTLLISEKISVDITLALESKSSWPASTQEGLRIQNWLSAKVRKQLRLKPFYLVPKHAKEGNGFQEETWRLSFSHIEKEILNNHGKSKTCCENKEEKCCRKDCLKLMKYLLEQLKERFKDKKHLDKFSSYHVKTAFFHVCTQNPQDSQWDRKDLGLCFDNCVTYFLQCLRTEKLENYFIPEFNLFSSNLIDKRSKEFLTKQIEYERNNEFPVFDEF
Starred values were filed as active, the others as inactive; / = no result shown. This is a sample that favours compounds with a hit; in the whole collection about 0.3% have one here. Rule as the data show it, unless noted: active = inhibition above about 40%; inactive = the rest.

SMILES	NPYLR7 ag	mcGAS inh	hcGAS lum
COc1ccc(C(=O)N(Cc2ccccc2)C2CCC(NC(=O)C3CCN(C(=O)c4ccc(Cl)cc4)CC3)CC2)cc1 (stereo unspecified)	3	-8	-6
CCOCCCN1COc2ccc3c(c2C1)O/C(=C\c1ccc(OC)cc1)C3=O	42	-8	-6
CCN1CCc2c(sc(NC(=O)c3ccc(C(C)=O)cc3)c2-c2nc3ccccc3s2)C1	20	2	7
O=C(O)CN1C(=O)/C(=C/c2c(F)cccc2Cl)SC1=S	-4	-1	-3
Nc1ncnc2c1ncn2[C@@H]1O[C@H](CO)[C@H](O)C1O (stereo partly specified)	96*	-2	-4
COc1ccc(/C=C/C(=O)c2cc(O)ccc2O)cc1	-6	53*	2
CCN1CCc2c(sc(NC(=O)c3ccccc3)c2-c2nc3ccccc3s2)C1	91*	6	17
N[C@@H](Cc1cc(-c2ccc(Cl)cc2Cl)cc(CP(=O)(O)O)c1O)C(=O)O	-13	/	53*
CCN1/C(=C\C(=C2\C(=O)N(C)C(=S)N2C)c2ccccc2)Sc2ccccc21	-2	/	-2
COCCCN(CC(=O)N1CCc2sccc2C1COc1ccc(Cl)cc1)C(=O)c1ccco1 (stereo unspecified)	10	-5	-4
CNC(=O)NC(=O)CCN1CC(c2ccccc2Cl)c2c([nH]c3ccccc23)C1C (stereo unspecified)	41*	/	1
COc1cccc(C=CC(=O)c2ccc(OC)c(OC)c2)c1	-1	39	-7
Cn1ccnc1SCC(=O)c1cc(I)c(O)c(I)c1	-1	76*	8
Cc1ccc(O)c(C(=O)N(C)Cc2ccccc2C(F)(F)F)c1	1	/	-18
O=C1c2ccc(-c3nc4ccccc4c(=O)o3)cc2C(=O)N1c1ccc(Br)cc1	4	-2	-3
CCOC(=O)C1CCN(C(=O)C(C)n2ccsc2=NC(=O)c2cccc(C(F)(F)F)c2)CC1 (stereo unspecified)	-8	/	3
CCCCCN=C(N)NN=Cc1c[nH]c2ccc(OC)cc12	46*	/	-4
CN1C(=CC=C(C#N)C#N)C=Cc2ccccc21	-6	/	10
CCn1cc(C(=O)N2CCN(CC(=O)NCCOC)CC2)c2nn(-c3ccccc3)c(=O)c-2c1	-1	-7	-9
Cc1ccc(Nc2nc3c([nH]2)c(=O)n(C)c(=O)n3C)cc1	6	-11	-5
CCOc1cc(C=C(C#N)S(C)(=O)=O)ccc1OC	6	-5	-5
CCc1nc(SCc2ncc(C(C)(C)C)o2)n[nH]1	0	/	-9
CC(C)c1cc(C(C)C)n(C2CCN(C(=O)c3cccc(OC(F)F)c3)CC2)n1	-1	3	8
CC(C)CCN1CCN(c2cc(Oc3ccc(Cl)cc3)ncn2)CC1	13	-5	-6
O=S(=O)(Nc1nc2n(n1)C(c1ccccc1)CC(c1ccccc1)=N2)c1ccccc1 (stereo unspecified)	25	-3	-9
SMILES	NPYLR7 ag	mcGAS inh	hcGAS lum
Cc1ccc(C(=O)Nc2ccc3c(c2)C(=O)c2ccccc2C3=O)cc1	-1	/	-8
COc1ccc(/C=C/c2ccc3ccccc3n2)c(OC)c1	2	-10	-11
O=C(c1ncoc1C1CC1)N1CCOC(c2ccc(Cl)c(Cl)c2)C1 (stereo unspecified)	1	/	0
Cc1ccc(S(=O)(=O)Nc2cc(Cl)ccc2F)cc1C	3	-2	8
O=C(O)CCn1c(O)c(C=C2C=Nc3ccccc32)sc1=S	46*	-1	4
COc1ccc(NCc2cc(OC)c3c(c2)OCCO3)cn1	3	-6	-6
C=CCNC(=O)CC12CC3CC(CC(Br)(C3)C1)C2	-3	/	-2
Cc1nc(NC(=O)CC2(CC(=O)Nc3n[nH]c(C)n3)CCCC2)n[nH]1	-7	-2	2
CCOC(=O)C1=C(O)/C(=C\c2cc(OC)cc(OC)c2)SC1=Nc1ccccc1F	-6	2	4
N=C(N)c1ccc(OCCCCCOc2ccc(C(N)=O)cc2)cc1	5	0	-6
COCCn1c(C)cn2c3c(=O)n(Cc4ccc(Cl)cc4)c(=O)n(C)c3nc12	52*	-8	-7
CCOC(=O)C1CCCN(C(=O)c2cc(-c3ccc(Cl)cc3)n(-c3ccccc3C)c2C)C1 (stereo unspecified)	-10	-5	-5
Nc1c2ccccc2nc2ccccc12	2	/	72*
N#CC(=CC1C(=O)N(c2c(Cl)cccc2Cl)c2ccccc21)C(N)=NCc1ccccc1 (stereo unspecified)	-11	/	-4
CCOC(=O)c1ccccc1N1C(=O)/C(=C\c2ccncc2)N(C)C1=S	-4	-3	-6
COCc1cc(C)nc(OCC(=O)N/N=C\c2cc(I)c(O)c(I)c2)c1C#N	1	58*	19
CC1=NN(C(=O)c2cccnc2)C(O)(c2ccccc2)C1 (stereo unspecified)	2	-7	-5
CC(C)Oc1ccc(S(=O)(=O)N2CCCCC2)cc1NC(=O)CCl	-11	/	-9
Cc1cc(CO)c(OCCOCCOc2c(CO)cc(C)cc2CO)c(CO)c1	-9	/	62*
O=C1NC(=S)SC1=Cc1ccc(Cl)cc1	-9	55*	11
CC(C)N1CCc2c(sc(NC(=O)c3ccc([N+](=O)[O-])o3)c2-c2nc3ccccc3s2)C1	-3	-6	-3
Cc1nc(SCC(=O)NC(C)C)c2c(C)c(C)sc2n1	1	/	-3
CCOC(=O)N1CCc2c(sc(NC(=O)C(C)C)c2-c2nc3ccccc3s2)C1	5	/	-4
Cc1ccc(-n2c(=O)c3ccccc3n(CC(=O)NCc3cccnc3)c2=O)cc1Cl	24	-9	-1
O=C1C(=Cc2ccccc2O)NC(=S)N1Cc1ccco1	80*	1	1
SMILES	NPYLR7 ag	mcGAS inh	hcGAS lum
O=C(c1cccs1)c1cccs1	-1	/	-9
CN1CCN(C(=O)/C=C/c2ccc(Cl)cc2Cl)CC1	-3	-6	-2
CCc1ccc(OCCSc2nc3ccccc3n2CCO)cc1	-11	1	3
COc1ccc(-c2coc3cc(O)ccc3c2=O)c(OC)c1O	-4	-2	-2
CC(C)S(=O)(=O)Oc1ccc(CN(Cc2ccco2)C(=O)c2cccc(F)c2)cc1	10	-4	45*
COc1ccc2c(c1)OC/C(=C\c1ccc(OC)c(O)c1)C2=O	/	46*	-7
CCOC(=O)CC(C)NC(=S)NCCCN(C)c1ccccc1 (stereo unspecified)	-6	-4	-3
O=c1oc2cc(O)ccc2cc1-c1nc2ccccc2s1	140*	-3	-2
C=CCN(CC=C)C(=O)COC(=O)Cn1cc(Br)c(=O)[nH]c1=O	3	/	-4
N#C/C(=C/c1ccc(N2CCCCCC2)o1)c1ccc(F)cc1	88*	/	-9
